Holding throughout (experiment): NCI-60 one-dose screen, 48 h (100 = growth as untreated, 0 = no growth, -100 = all killed)
Common to all, as to conditions: 10 µM unless noted

For test [1], the system named is NCI-H23 lung.
In test [2] the test system is NCI-H226 lung.
In test [3] the test system is NCI-H322M lung.
Test [4] has as its system HOP-62 NSCLC.
In test [5] the test system is NCI-H460 lung.
Test [6] relates to HOP-92 NSCLC.
For test [7], the system named is NCI-H522 lung.
In test [8] the test system is A549/ATCC NSCLC.
For test [9], the system named is 786-0 renal.
Test [10] relates to COLO 205 colon.
The test system of test [11] is DU-145 prostate.
Test [12] deals with K-562 leukemia.
Test [13] concerns MALME-3M melanoma.
The test system of test [14] is MDA-MB-231 breast.
In test [15] the test system is RXF 393 renal.
The subject of test [16] is SF-268 CNS.
Test [17] has as its system SF-295 CNS.
Test [18] deals with SF-539 CNS.
The test system of test [19] is UACC-257 melanoma.
In test [20] the test system is M14 melanoma.

Experimental findings from PubChem BioAssay (NCI) are described below.

About 83,000 compounds went through this panel and 20% of them were active in at least one assay; those are over-represented in the sample as a whole.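 Single-dose data. Exposure time 48 hours. Values below 10 considered active.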 Unmarked numbers belong to inactive results. The source made the active and inactive calls.

For the molecule `CCn1c2ccccc2c2cc(C(=O)c3cccc4c3CCCN4)ccc21`, the growth in test [1] is 100%; in test [2], 92.2%; in test [3] it was 102%; in [4] it was 95.7%; in test [5], 101%; in test [6] it was 101%. In addition, the growth in test [7] was 115%; in test [8] it was 106%; in test [9], 99%; in [10], 102%; in [11], 102%; in test [12] it was 101%. The growth in [13] is 107%; in test [14], 98.1%; in [15], 104%; in test [16], 102%; in test [17], 103%; in [18], 111%. For the same molecule, the growth in test [19] is 113%; in test [20] it was 96.9%.

As for `CNC(=O)Oc1cccc(C(F)(F)F)c1`, the growth in test [1] is 108%; in [2], 90%; in [3] it was 125%; in test [4] it was 107%; in test [5], 114%; in test [6] it was 106%. Besides, the growth is 95.2% in test [7]; 103% in test [8]; 105% in [9]; 107% in test [10]; 128% in [11]; 113% in test [12]. Also, the growth was 140% in test [13]; 103% in [14]; 146% in test [15]; 118% in [16]; 130% in test [17]; 122% in test [18]. For the same molecule, the growth is 102% in test [19] and 101% in test [20].

As to `COc1cc(/C=C/[N+](=O)[O-])cc(OC)c1`, the growth in test [1] was -47.3% (active); in test [2], -31.2% (active); in test [3], 84.6%; in test [4] it was 35.9%; in [5], 40.6%; in [6] it was 28.9%. Besides, the growth in [7] is -40.1% (active); in [8], 28.6%; in test [9], -45.3% (active); in [10], -49.4% (active); in test [11] it was -63% (active); in test [12] it was 0.863% (active). Also, the growth is 24.1% in test [13]; 13.4% in test [14]; -90% (active) in test [15]; 25.7% in test [16]; 46.5% in test [17]; -72.2% (active) in test [18]. In addition, the growth in test [19] was -16.4% (active); in test [20], -30.1% (active).

Regarding `CC[C@H](C)[C@H](NC(=O)[C@H]1CCCCN1C)C(=O)N(C)[C@H](C[C@@H](OC(C)=O)c1nc(C(=O)NC23CC(C(=O)OC)(C2)C3)cs1)C(C)C`, the growth in [1] is 18.4%; in test [2], 18.3%; in test [3], 55.7%; in test [4] it was 11.8%; in test [5], 8.77% (active); in [6], -1.71% (active). For the same molecule, the growth in test [7] was -22.3% (active); in [8] it was 9.09% (active); in test [9] it was 9.6% (active); in test [10], -46.8% (active); in test [11] it was -5.33% (active); in [12], 5.87% (active). For the same molecule, the growth is 67.3% in test [13]; 15% in [14]; 35.9% in [15]; 23.2% in test [16]; 2.38% (active) in [17]; -22% (active) in test [18]. The growth in test [19] was 46.6%; in [20], 4.22% (active).

For the molecule `C/C(=C\c1cc(C(F)(F)F)nn1CCNC(=O)OC(C)(C)C)[C@@H]1C[C@@H]2O[C@]2(C)CCC[C@H](C)[C@H](O)[C@@H](C)C(=O)C(C)(C)[C@@H](O)CC(=O)O1`, the growth was 59.2% in test [1]; 77.4% in test [2]; 72.3% in test [3]; 78.8% in test [4]; 30.5% in test [5]; 66.4% in test [6]. Further, the growth is 63.5% in test [7]; 54.3% in [8]; 67.8% in [9]; 30.6% in test [10]; 63.2% in [11]; 31.9% in [12]. The growth is 70% in [13]; 58.8% in test [14]; 53.2% in [15]; 60.4% in [16]; 75.5% in [17]; 57.5% in test [18]. For the same molecule, the growth in [19] was 83.5%; in [20], 50.1%.

For the molecule `COC(=O)[C@@H](C)C[C@H](Cc1ccc2ccccc2c1)NC(=O)c1csc([C@@H](C[C@H](C(C)C)N(C)C(=O)[C@@H](NC(=O)[C@H]2CCCCN2C)C(C)C)OC(C)=O)n1`, the growth in test [1] is 41.7%; in test [2], 80.2%; in test [3], 68.6%; in test [4] it was 64.7%; in test [5] it was 24.2%; in test [6], -5.09% (active). In addition, the growth is 22.2% in test [7]; 47.5% in test [8]; 26.5% in test [9]; -37.9% (active) in [10]; 46.6% in test [11]; 25.7% in test [12]. The growth was 63.1% in [13]; 21.2% in test [14]; 49.1% in test [15]; 29.4% in test [16]; 56.7% in test [17]; 10.4% in test [18]. For the same molecule, the growth is 77% in test [19] and 24.6% in [20].

Regarding `O=[N+]([O-])/C=C\c1ccc(Cl)c(Cl)c1`, the growth in [1] is 77%; in [2] it was 73.8%; in test [3], 105%; in test [4] it was 95.6%; in [5] it was 67.2%; in test [6], 59.2%. Further, the growth in test [7] was 74%; in test [8] it was 57.5%; in [9], 74%; in test [10], 41.1%; in [11], 70%; in test [12], 11.8%. The growth in [13] is -0.637% (active); in [14] it was 74.8%; in test [15] it was -79.8% (active); in test [16], 69.2%; in test [17] it was 98.8%; in test [18] it was 65.2%. The growth is 69.6% in [19] and -9.23% (active) in [20].

Regarding `CCCCNC(c1ccc(Cl)cc1)C(O)c1ccc(Cl)cc1` (stereo not given), the growth in test [1] was 38.5%; in test [2], 65.7%; in test [3], 51.4%; in test [4], 40.6%; in test [5], 7.67% (active); in [6], -5.31% (active). The growth in test [7] was 35.2%; in test [8] it was 63.5%; in test [9], 50%; in test [10], -71.4% (active); in test [11] it was 37.2%; in test [12], 0.937% (active). For the same molecule, the growth in [13] is 39.7%; in [14], 5.73% (active); in test [15], 58.4%; in test [16] it was 55.9%; in [17] it was 41.3%; in [18], 68.3%. The growth is 86% in test [19] and 25.7% in test [20].
